Test results published in PubChem BioAssay AID651692 (Broad Institute, 2012).
Results with a measured potency or affinity are listed apart. Activity calls are given as the source filed them.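 How the source made its calls: active means fitted half-maximal concentration for loss of cell signal no higher than twice the top valid tested concentration; inconclusive means flat curve at 30 to 70% inhibition, or poor fit; inactive means flat within 30%, signal rise, or potency above limit.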

Experiment: MDA-MB-231 cell growth inhibition, dose response, cytotoxicity control for RAD54 inhibitor project, CellTiter-Glo luminescence, cherry-pick (AID 651692);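 further: more negative values mean stronger loss of viable cell signal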
Conditions: MDA-MB-231 viability, 24 h; series mostly up to 26 µM

| SMILES | outcome |
| --- | --- |
| COc1ccc(-c2nc(C(=O)NCCCN3CCOCC3)cc3c2[nH]c2ccccc23)cc1OC | inactive |
| CN1CCCN(c2cc(-c3ccc4ccccc4c3)nc3ccnn23)CC1 | inactive |
| COc1ccc(Nc2nc(N3CCCCC3)nc3ccccc23)c(OC)c1 | inactive |
| CN(C)CCSc1nc(N)c2c3c(sc2n1)CN(C)CC3 | inactive |
| COc1ncccc1-c1cc2nc(NCCCN(C)C)n(C)c(=O)c2s1 | inactive |
| CN1CCN(c2ncnc3c2[nH]c2ccc(F)cc23)CC1 | inactive |
| CCOC(=O)c1cnc2c(CC)cccc2c1NCCCN1CCOCC1 | inactive |
| CCOc1cc2[nH]c(=S)n(Cc3ccc(C(=O)NCCCN(CC)CC)cc3)c(=O)c2cc1OCC | inactive |
| CCn1c(=N)c(C(=O)NCCCOC)cc2c(=O)n3cccc(C)c3nc21 | inactive |
| CCCCN(CC)CCNC(=O)c1cc2c(=O)n(C)c3ccccc3c2n1C | inactive |
| Cc1ccc(S(=O)(=O)CCSc2ccc(C(F)(F)F)cn2)cc1 | inactive |
| CCOc1cc2[nH]c(=O)n(Cc3ccc(C(=O)NCCCN4CCC(C)CC4)cc3)c(=O)c2cc1OCC | inactive |
| Cc1cccc2c1-c1sc(C(=O)NCCCN3CCCC(C)C3)cc1CO2 (centres undefined) | inactive |
| Cn1c2ccc(F)cc2c2ncn(CCCN(CCO)CCO)c(=O)c21 | inactive |
| CSc1nc(SCC(N)=O)c2c3c(sc2n1)CN(C)CC3 | inactive |
| COc1cc2nc(N(C)C)nc(N)c2cc1OC | inactive |
| O=C(Nc1ccccc1)c1cc(S(=O)(=O)N2CCOCC2)cs1 | inactive |
| CCN(CC)CCCNC(=O)c1ccc2c3n(nc2c1)-c1ccc(Cl)cc1CO3 | inactive |
| COc1cc(NCCCNC(C)C)c2nccc(C)c2c1 | inactive |
| COc1cc(-c2cnc3c(NC=O)cc(-c4cccc(C(=O)NCCN(C)C)c4)cn23)cc(OC)c1OC | inactive |

| SMILES | outcome |
| --- | --- |
| CN1CCN(c2ccc(CNC(=O)C3Cc4c(-c5ccc(Cl)cc5)ccnc4O3)cc2)CC1 (centres undefined) | inactive |
| c1ccc(-c2nc(NCCCN3CCOCC3)c3ccccc3n2)cc1 | inactive |
| Cc1[nH]ccc2cc3nc4ccccc4c3cc12 | inactive |
| Oc1ccc(Nc2nc(N3CCCC3)c3ccccc3n2)cc1 | inactive |
| COc1ccc2cc3cc(C(=O)NCCCN4CCC(C)CC4)oc3nc2c1 | inactive |
| CCNCCNC(=O)c1c(O)c2cccc3c2n(c1=O)CCC3 | inactive |
| COc1ccc(-c2nn(C)c3sc(C(=O)NCCN(C)C)cc23)cc1OC | inactive |
| CCOC(=O)C1C(=O)NC(N2CCN(c3ccccc3)CC2)=NC1c1ccco1 (centres undefined) | inactive |
| Nc1cc2c3c(cccc3c1)C(=O)N(CCN1CCCC1)C2=O | inactive |
| Cc1ccc(-c2nc(NCCN3CCOCC3)c3ccccc3n2)cc1 | inactive |
| Nc1c(C(=O)NCCN2CCOCC2)c2nc3ccccc3nc2n1-c1ccccc1 | inactive |
| CCN(CC)CCNC(=O)c1cc2cc3ccc(OC)cc3nc2o1 | inactive |
| Cc1ccc(OCC(=O)Nc2cccc(-c3nnc(-c4ccccc4)o3)c2)c(C)c1 | inactive |
| CCN(CC)CCNc1nc2cc(OC)c(OC)cc2c2nc(-c3ccccc3)nn12 | inactive |
| CN(C)CCNC(=O)c1cccc(-c2cnc3c(NC=O)cc(-c4ccccc4F)cn23)c1 | inactive |
| CCN1CCN(CCCNC(=O)c2cc3c(=O)oc4ccc(C)cc4c3s2)CC1 | inactive |
| COc1cccc(-c2cnc3c(NC(C)=O)cc(-c4cccc(C(=O)NCCN(C)C)c4)cn23)c1 | inactive |
| CCN(CC)Cc1cc(Nc2ccnc3cc(Cl)ccc23)ccc1O | inactive |
| O=C(Nc1ccc2c(c1)OCO2)c1cc(-c2ccncc2)nc2ccccc12 | inactive |
